Sampled rows, rich in hits. Any-hit rate of the full collection: about 4.7%.
SUMO HTRF inh – inhibitors of human SUMOylation (UBC9). P63279. HTRF SUMOylation assay, SAE1/SAE2 + UBC9, in vitro. inhibition, % at 35 µM. hit rate 0.36% among 290,000. AID 2006; in the data active = inhibition above about 50%, passing the limit was not always enough; inconclusive = no clear call, values can overlap the other calls
Target sequence (P63279 whole entry, looked up): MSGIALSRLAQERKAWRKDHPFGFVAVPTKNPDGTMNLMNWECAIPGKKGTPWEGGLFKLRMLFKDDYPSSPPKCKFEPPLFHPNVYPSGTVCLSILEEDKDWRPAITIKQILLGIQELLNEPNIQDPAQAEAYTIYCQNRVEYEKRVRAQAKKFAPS
ALR H2O2 inh – blocks human ALR sulfhydryl oxidase activity; P55789; purified ALR, DTT oxidation, H2O2 HRP-luminol luminescence; inhibition, % (no concentration beside the values); hit rate 3.8% among 290,000; AID 485317;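 active = mean replicate inhibition above about 79%, with every replicate also reaching it, limit read from the data; inconclusive = only one of the two criteria met; inactive = mean below limit and not every replicate reaching it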
Target sequence (P55789 whole entry, looked up): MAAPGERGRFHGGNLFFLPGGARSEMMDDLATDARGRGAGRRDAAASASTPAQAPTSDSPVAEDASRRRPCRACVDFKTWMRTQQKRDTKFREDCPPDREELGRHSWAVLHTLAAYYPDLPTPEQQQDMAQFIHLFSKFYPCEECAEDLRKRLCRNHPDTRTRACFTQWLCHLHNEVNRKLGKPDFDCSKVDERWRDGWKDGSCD
MLLE-PAM2 inh – inhibitors of microRNA-mediated deadenylation, human PABP1 MLLE binding | hit rate 0.36% among 360,000 | AID 588489 | P11940 | GST-MLLE / FITC-PAM2 fluorescence polarization | inhibition, % at 20 µM; in the data active = inhibition above about 35%, passing the limit was not always enough;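 also: plate controls were DMSO wells with GST-MLLE for no effect and wells lacking GST-MLLE protein for full effect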
eIF4H inh – inhibitors of RNA binding by human eIF4H; inhibition, % at 35 µM; AID 2012; Q15056; hit rate 0.94% among 290,000; eIF4H fluorescence polarization binding assay;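 also: calls also rest on retests at 20 µM and on dose response follow-up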
PABP FP inh – PABP-poly(A) binding inhibition; P11940; PABP-poly(A) RNA binding, fluorescence polarization; inhibition, % at 35 µM; hit rate 1% among 290,000; AID 2014;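 also: calls also rest on retests at 20 µM and on dose response follow-up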
Efflux pump mplx – antifungal efflux pump inhibition, Nile Red retention; S. cerevisiae Candida pump triplex; inhibition, % at 10 µM; hit rate 0.44% among 330,000; AID 485275;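 active = plate passing quality check with inhibition over a set limit, or well fluorescence over plate mean plus 4 SD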;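 also: Nile Red retained in pooled yeast measured as flow cytometry median fluorescence; 0% = buffer negative control and 100% = Enniatin B positive control; higher means more Nile Red kept so more efflux inhibition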
Starred values were filed as active, the others as inactive; ? = inconclusive; . = no result shown; ! = not active in a repeat. Unless noted, no rule for the calls is given here.

SMILES | SUMO HTRF inh | ALR H2O2 inh | MLLE-PAM2 inh | eIF4H inh | PABP FP inh | Efflux pump mplx
CCCCSCCCNC(=O)CS(=O)Cc1nc(-c2cccc(C)c2)oc1C (stereo unspecified) | 23 | 99* | 6 | 5 | -5 | 0
CCCN1C2CCCC1CC(NC(=S)Nc1cc(C)cc(C)c1)C2 (stereo unspecified) | 3 | -1 | 14 | 11 | -2 | 0
COc1ccc2[nH]cc(CCNS(=O)(=O)c3ccc(F)cc3)c2c1 | -11 | 22 | -19 | 2 | -2 | 0
CCNNC(=O)C(O)(Cc1ccccc1)Cc1ccccc1 | 0 | 2 | 12 | -2 | 7 | 0
CCc1cccc(NC(=O)CCS(=O)(=O)c2ccc(Br)cc2)c1 | 13 | 5 | -8 | 81* | 24 | 0
Cc1ccc(NCc2nc3ccccc3n2C)cc1C | -5 | 98* | -10 | 1 | 1 | 0
COC(=O)/C(=N\Nc1ccc(Cl)cc1)Sc1nnc(-c2ccc(OC)cc2)n1C | -6 | 95* | -34 | -9 | -14 | 0
CC1CC(Nc2ccccc2)c2ccccc2N1C(=O)c1cccnc1 (stereo unspecified) | 17 | 100* | -4 | -1 | 4 | 0
CC(CCc1ccc(O)cc1)NCCc1ccc(O)c(O)c1 (stereo unspecified) | . | 99* | -8 | . | . | 0
CCC(CC)c1nc(C(N)=O)c2[nH]c(=O)n(-c3ccc(OC)c(OC)c3)c2n1 | 8 | -9 | 9 | -3 | 3 | 0
Nc1ccc(C(=O)Nc2ccccc2C(=O)O)cc1 | 0 | . | 11 | 6 | 9 | 0
CS(=O)(=O)Nc1nc2n(n1)C(c1ccccc1)C=C(c1ccc(Br)cc1)N2 (stereo unspecified) | 21 | 56 | 147 | 76* | 11* | 0
COc1cccc(NC(=S)N(Cc2cccc(Br)c2)CC2CCC(C(=O)O)CC2)c1 (stereo unspecified) | 2 | 1 | -22 | -14 | -13 | 0
COc1ccc(C(=O)NCCNc2nc3ccc(C)cc3cc2C#N)cc1OC | 9 | 90* | 4 | 2 | 5 | 0
Cc1ncc([N+](=O)[O-])n1CC(C)O (stereo unspecified) | -1 | . | 4 | ? | 3.9*! | 0
CCn1c(C)c(CS(=O)(=O)c2ccccc2)[nH]c1=O | 8 | 33 | 38* | 0 | -2 | 0
O=S(=O)(c1ccccc1)N1N=C(c2ccc(Br)cc2)CC1c1ccco1 (stereo unspecified) | 3 | -3 | 7 | -16 | -5 | 0
CCOCc1c(C(=O)NCC(c2ccco2)N2CCCC2)oc2ccccc12 (stereo unspecified) | . | 1 | 6 | . | . | 0
O=C(O)CCn1cc(C2CC(c3ccccc3)=NN2c2ccccc2)c(-c2ccccc2)n1 (stereo unspecified) | 46 | 99* | -4 | 2 | -9 | 0
Cc1cccc(NC(=O)COc2cccc3c2CCN(C)C3=O)c1C | -3 | -8 | 1 | 8 | 6 | 0
CCCn1c(NCc2cccc(OC)c2O)nc2ccccc21 | 13 | 94* | -7 | -16 | 11 | 0
O=C(CN1CCCCC1)NNc1nc(-c2ccccc2)c2cc(Br)ccc2n1 | -2 | 90* | -4 | -8 | -6 | 0
O=c1[nH]c(/C=C\c2cccc(Cl)c2)nc(O)c1[N+](=O)[O-] | 9 | 98* | -2 | -6 | 8 | 0
COc1ccc(NC(=O)CSc2nn3c(=O)c(C)nnc3s2)cc1 | 7 | 65 | 19 | -3 | -5 | 0
COc1ccc(C(=O)N/C(=C\c2ccccc2)C(=O)N2CCOCC2)cc1 | 3 | -9 | -2 | -13 | 1 | 0
SMILES | SUMO HTRF inh | ALR H2O2 inh | MLLE-PAM2 inh | eIF4H inh | PABP FP inh | Efflux pump mplx
Cc1ccc(NNC(N)=S)cc1Cl | 6 | 99* | -40 | -1 | -7 | 0
Cc1c(NC(=O)CSCc2ccc(Cl)cc2Cl)cccc1C(=O)O | 11 | 98* | -5 | -2 | 8 | 0
Cc1cc(Cc2ccc(N)c(C)c2)ccc1N | 4 | 81* | -5 | -5 | 10 | 0
CC(C)(C)OC(=O)C[C@H]1C/C=C\C[C@H](CC(=O)NCCO)C(=O)N[C@@H](Cc2ccccc2)COC1=O | . | -3 | -6 | . | . | 0
Cc1csc(NC(=O)CCCSc2nc3ccccc3s2)n1 | 17 | -4 | 4 | 1 | -12 | 0
COCCn1c(SCC(=O)Nc2cc(C)on2)nc2c(c1=O)SCC2 | 9 | -4 | 6 | -11 | -4 | 0
Cc1cc(Nc2ccccc2C(=O)O)n2ncnc2n1 | . | . | 3 | . | . | .
O=C(Nc1ccc2c(c1)OCCO2)c1ccccc1 | 0 | 3 | -6 | -13 | -1 | 0
CC(C)(O)C#Cc1ccc(C(=O)NCCC(=O)O)s1 | 6 | -4 | 15 | -2 | 4 | 0

From PubChem BioAssay
